According to PubChem BioAssay AID1159580 (chemical genetic matrix, 2015):
About 2,000 (36%) of roughly 5,500 compounds were called active. Another 18% or so got no clear call; they are omitted. No stated cut-off is given here; in the data, active means normalized growth mostly below about 0.91 (no sharp cut-off); inconclusive means no clear call, values can overlap the other calls; inactive means mostly above about 0.92. The list shows a part of the results.

Experiment: chemical genetic growth profiling, strain panel (AID 1159580);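 further: tested at 20 µM; growth read once vehicle control cultures reached saturation at 30 °C; 1 = growth at the plate median or of vehicle wells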
Settings: growth OD
[1] = S. cerevisiae deletion strains, locus YAL013W, strain DEP1, stronger effect = lower value
[2] = S. cerevisiae deletion strains, locus YDR150W, strain NUM1, stronger effect = lower value
[3] = S. cerevisiae deletion strains, locus YGR229C, strain SMI1, stronger effect = lower value
[4] = S. cerevisiae deletion strains, locus YJR075W, strain HOC1, stronger effect = lower value
[5] = S. cerevisiae deletion strains, locus YMR263W, strain SAP30, stronger effect = lower value
[6] = S. cerevisiae deletion strains, locus YNL128W, strain TEP1, stronger effect = lower value
[7] = S. cerevisiae deletion strains, locus YNL153C, strain GIM3, stronger effect = lower value
[8] = S. cerevisiae deletion strains, locus YNL322C, strain KRE1, stronger effect = lower value
[9] = S. cerevisiae deletion strains, locus YPL055C, strain LGE1, stronger effect = lower value
[10] = S. cerevisiae deletion strains, locus YPL241C, strain CIN2, stronger effect = lower value
[11] = S. cerevisiae deletion strains, locus YAL040C, strain CLN3, stronger effect = lower value
[12] = S. cerevisiae deletion strains, locus YCL061C, strain MRC1 (second series), stronger effect = lower value
[13] = S. cerevisiae deletion strains, locus YDR363W, strain ESC2, stronger effect = lower value
[14] = S. cerevisiae deletion strains, locus YER002W, strain NOP16, stronger effect = lower value
[15] = S. cerevisiae deletion strains, locus YNL197C, strain WHI3, stronger effect = lower value
[16] = S. cerevisiae deletion strains, locus YNL224C, strain SQS1, stronger effect = lower value
[17] = S. cerevisiae deletion strains, locus YOR083W, strain WHI5 (second series), stronger effect = lower value

Measured: normalized growth

O=C1c2ccccc2C(=O)N1CN1CCC(O)(c2ccc(Cl)cc2)CC1
inactive: [1] 0.975 | S. cerevisiae deletion strains, locus YBR229C, strain ROT2, stronger effect = lower value 0.982 | S. cerevisiae deletion strains, locus YDL101C, strain DUN1, stronger effect = lower value 0.988 | S. cerevisiae deletion strains, locus YDL134C, strain PPH21, stronger effect = lower value 1.01 | [2] 1.01 | S. cerevisiae deletion strains, locus YEL061C, strain CIN8, stronger effect = lower value 0.991 | S. cerevisiae deletion strains, locus YGR078C, strain PAC10, stronger effect = lower value 0.981 | [3] 0.999 | S. cerevisiae deletion strains, locus YHR030C, strain SLT2, stronger effect = lower value 0.953 | S. cerevisiae deletion strains, locus YHR087W, strain rtc3, stronger effect = lower value 0.99 | S. cerevisiae deletion strains, locus YJR043C, strain POL32, stronger effect = lower value 0.966 | [4] 0.987 | S. cerevisiae deletion strains, locus YKL190W, strain CNB1, stronger effect = lower value 1.01 | S. cerevisiae deletion strains, locus YLR039C, strain RIC1, stronger effect = lower value 0.988 | S. cerevisiae deletion strains, locus YLR058C, strain SHM2 (second series), stronger effect = lower value 0.978 | S. cerevisiae deletion strains, locus YLR085C, strain ARP6, stronger effect = lower value 1.06 | S. cerevisiae deletion strains, locus YLR262C, strain YPT6, stronger effect = lower value 0.93 | S. cerevisiae deletion strains, locus YML094W, strain GIM5, stronger effect = lower value 1.02 | S. cerevisiae deletion strains, locus YMR219W, strain ESC1, stronger effect = lower value 0.993 | [5] 0.926 | [6] 0.987 | [7] 1.02 | S. cerevisiae deletion strains, locus YNL298W, strain CLA4 (second series), stronger effect = lower value 0.974 | [8] 0.985 | S. cerevisiae deletion strains, locus YNR030W, strain Alg12, stronger effect = lower value 0.991 | [9] 0.947 | [10] 1.01 | S. cerevisiae deletion strains, locus YPR135W, strain CTF4, stronger effect = lower value 0.94 | S. cerevisiae strains, strain wild type, stronger effect = lower value 0.992

O=C1NCN(c2ccccc2)C12CCN(CCCC(c1ccc(F)cc1)c1ccc(F)cc1)CC2
inactive: [1] 1.01 | [11] 0.995 | [12] 1 | [2] 0.987 | [13] 0.992 | [14] 1.03 | [4] 0.998 | [5] 1 | [6] 1.05 | [7] 0.982 | [15] 1.09 | [16] 1.07 | [8] 1 | [17] 1.09 | [10] 1

O=C(CCCN1CCC2(CC1)C(=O)N(CCc1ccc(N=C=S)cc1)CN2c1ccccc1)c1ccc(F)cc1
inactive: [11] 1.04 | [12] 0.982 | [13] 0.972 | [14] 1.03 | [3] 0.984 | [4] 0.968 | [5] 0.987 | S. cerevisiae deletion strains, locus YMR307W, strain GAS1, stronger effect = lower value 0.982 | S. cerevisiae deletion strains, locus YNL175C, strain NOP13, stronger effect = lower value 1 | [15] 1.02 | [16] 1.05 | [8] 0.948 | [17] 1.08 | [9] 0.916 | [10] 0.984
